Results published in PubChem BioAssay.
Results filed as inconclusive are left out. The source made the active and inactive calls. Cut-off read from the data, not from the text of the source, unless noted: active = response above about 15%; inactive = the rest.

How the values were obtained:
[1] = rapamycin-like changes in RPL19A-GFP expression – cell-based, S. cerevisiae, multiplex flow cytometry, primary screen (AID 1862; in the data active = percent of DMSO control GFP below about 86%;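 note: lower values mimic rapamycin by blocking the RPL19A rise seen in DMSO cells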); settings: S. cerevisiae RPL19A-GFP strain, flow cytometry fluorescence, 3 h; at 10 µM; stronger effect = lower value
[2] = TOR pathway GLN3 branch reporter MEP2-GFP changes – S. cerevisiae, multiplex flow cytometry, primary screen (AID 1867;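 active = GFP response, as percent of the DMSO control, above the screen-wide mean plus 3 SD, about 139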;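 note: median GFP channel fluorescence of barcode-gated MEP2-GFP cells measured by flow cytometry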); settings: S. cerevisiae MEP2-GFP strain, 3 h, at 10 µM, stronger effect = higher value, 100% means same as DMSO wells
[3] = TOR pathway RTG branch CIT2 reporter changes – S. cerevisiae, GFP fusion, multiplex flow cytometry, primary screen (AID 1870;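 active = percent response above a set limit, the screen-wide mean plus 3 SD, cut at about 130% in these data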;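 note: barcoded CIT2-GFP strain pooled with four other GFP strains with rapamycin as positive control; median GFP fluorescence per well over plate mean of DMSO wells so 100% = DMSO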); settings: S. cerevisiae CIT2-GFP expression, 3 h, at 10 µM, stronger effect = higher value
[4] = TOR pathway LAP4-GFP level changes – S. cerevisiae, multiplex flow cytometry, primary screen (AID 1873;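 active = GFP signal, as percent of the solvent control, above the screen mean plus 3 SD, about 149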); settings: S. cerevisiae LAP4-GFP expression, 3 h, at 10 µM, stronger effect = higher value
[5] = reduced mouse 2C T cell binding to pMHC/ICAM-1 vesicles – MLPCN validation set, flow cytometry, LFA-1/ICAM-1 modulator project, pilot screen (AID 2523;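 active = response below a set limit, under 55% cells CD8-positive and vesicle-bound, and CD8 cells' 90th-percentile brightness under 279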;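 for vesicle binding response: mean PE anti-B7-1 fluorescence of CD8+ cells relative to row control; 100% = QL9-loaded vesicles with DMSO vehicle in the same plate row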); settings: 2C mouse CD8+ T cells, at 7 µM, stronger effect = lower value; double positive events: measured here: CD8+/vesicle+ event percentage
[6] = target: Integrin beta-1 (Homo sapiens) + Integrin alpha-4 (Homo sapiens) (UniProt P13612+P05556); test: alpha4beta1 integrin LIBS antibody binding reduction – U937 cells, HUTS-21 mAb, flow cytometry, validation set, VLA-4 allosteric modulator project, pilot screen (AID 2674;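 active = inhibition above 50%, about 3 SD of the validation set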;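 note: antibody binding induced by the VLA-4 ligand LDV present at three times its Kd; 0% = LDV ligand with antibody and no compound and 100% = antibody without LDV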); settings: HUTS-21 LIBS mAb binding, at 6.7 µM, stronger effect = higher value, binding induced by LDV ligand
Chain of Integrin beta-1 (Homo sapiens) + Integrin alpha-4 (Homo sapiens) (P05556 whole entry, looked up): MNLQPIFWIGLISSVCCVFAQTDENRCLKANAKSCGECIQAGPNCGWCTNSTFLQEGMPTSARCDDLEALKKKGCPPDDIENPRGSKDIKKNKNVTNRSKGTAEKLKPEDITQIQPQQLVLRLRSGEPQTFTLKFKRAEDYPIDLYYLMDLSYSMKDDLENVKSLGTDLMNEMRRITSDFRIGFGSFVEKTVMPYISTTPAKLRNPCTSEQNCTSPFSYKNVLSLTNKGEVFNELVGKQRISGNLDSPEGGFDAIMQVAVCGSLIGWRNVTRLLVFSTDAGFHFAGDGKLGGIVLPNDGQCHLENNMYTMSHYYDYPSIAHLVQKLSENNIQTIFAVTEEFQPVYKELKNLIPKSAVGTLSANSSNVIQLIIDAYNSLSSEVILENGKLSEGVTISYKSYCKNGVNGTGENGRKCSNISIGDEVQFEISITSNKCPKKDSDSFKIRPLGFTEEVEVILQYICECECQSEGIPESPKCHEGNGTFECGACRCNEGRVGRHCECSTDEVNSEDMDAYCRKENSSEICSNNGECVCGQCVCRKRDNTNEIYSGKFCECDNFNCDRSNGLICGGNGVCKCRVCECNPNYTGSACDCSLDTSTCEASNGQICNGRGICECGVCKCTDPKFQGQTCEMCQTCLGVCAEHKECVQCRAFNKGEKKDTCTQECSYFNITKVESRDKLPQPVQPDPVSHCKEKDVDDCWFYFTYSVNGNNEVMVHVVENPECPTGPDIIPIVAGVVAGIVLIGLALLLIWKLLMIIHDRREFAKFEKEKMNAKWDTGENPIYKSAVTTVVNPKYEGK
Chain of Integrin beta-1 (Homo sapiens) + Integrin alpha-4 (Homo sapiens) (P13612 whole entry, looked up): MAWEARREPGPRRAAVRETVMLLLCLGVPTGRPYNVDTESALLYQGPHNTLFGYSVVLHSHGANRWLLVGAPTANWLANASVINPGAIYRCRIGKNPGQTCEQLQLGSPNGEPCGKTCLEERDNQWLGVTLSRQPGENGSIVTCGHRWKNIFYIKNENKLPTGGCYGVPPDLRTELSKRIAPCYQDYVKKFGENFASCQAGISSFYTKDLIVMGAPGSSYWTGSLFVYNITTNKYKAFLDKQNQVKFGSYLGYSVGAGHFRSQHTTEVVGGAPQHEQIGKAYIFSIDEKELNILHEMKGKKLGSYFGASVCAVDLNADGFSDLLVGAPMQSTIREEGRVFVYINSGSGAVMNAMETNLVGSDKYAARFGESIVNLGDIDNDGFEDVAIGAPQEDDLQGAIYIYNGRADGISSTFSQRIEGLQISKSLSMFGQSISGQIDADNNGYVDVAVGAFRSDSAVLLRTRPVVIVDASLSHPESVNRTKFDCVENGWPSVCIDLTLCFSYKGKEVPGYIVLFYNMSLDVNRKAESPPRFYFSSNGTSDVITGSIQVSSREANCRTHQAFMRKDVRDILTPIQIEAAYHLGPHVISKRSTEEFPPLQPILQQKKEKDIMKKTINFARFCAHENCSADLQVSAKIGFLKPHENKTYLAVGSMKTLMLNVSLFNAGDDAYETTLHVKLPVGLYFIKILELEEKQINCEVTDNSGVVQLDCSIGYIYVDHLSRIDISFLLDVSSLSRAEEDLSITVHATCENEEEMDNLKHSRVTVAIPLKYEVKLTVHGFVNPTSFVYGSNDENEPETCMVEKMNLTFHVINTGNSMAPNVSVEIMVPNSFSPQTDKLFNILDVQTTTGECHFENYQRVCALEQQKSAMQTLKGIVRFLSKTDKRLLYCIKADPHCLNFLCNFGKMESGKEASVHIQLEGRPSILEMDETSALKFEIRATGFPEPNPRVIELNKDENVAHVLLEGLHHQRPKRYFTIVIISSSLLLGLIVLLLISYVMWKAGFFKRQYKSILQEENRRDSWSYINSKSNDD

[7] = calorie-restriction mimetic ROS inhibitors, yeast – validation compound set, pilot screen (AID 2706;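 active = superoxide response below 65% of plate, a cut near 3 SD across the whole screen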;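 note: yeast exposed to compound for one week at 30 degrees C before staining; 100% = mean of all compound wells on the same plate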); settings: S. cerevisiae aging, superoxide DHE fluorescence; at 10 µM, stronger effect = lower value
[8] = target: Beta-adrenergic receptor kinase 1 (Homo sapiens) (UniProt P25098); test: GRK2 binders displacing RNA aptamer, biochemical, validation, human GRK2, bead flow cytometry (AID 488806;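 active = aptamer binding inhibition above 30%, about 3 SD of noise from non-fluorescent compounds; inactive = inhibition at or below 30%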); settings: bead-bound GRK2, FAM-aptamer displacement, at 10 µM, stronger effect = higher value
Chain of Beta-adrenergic receptor kinase 1 (Homo sapiens) (P25098 whole entry, looked up): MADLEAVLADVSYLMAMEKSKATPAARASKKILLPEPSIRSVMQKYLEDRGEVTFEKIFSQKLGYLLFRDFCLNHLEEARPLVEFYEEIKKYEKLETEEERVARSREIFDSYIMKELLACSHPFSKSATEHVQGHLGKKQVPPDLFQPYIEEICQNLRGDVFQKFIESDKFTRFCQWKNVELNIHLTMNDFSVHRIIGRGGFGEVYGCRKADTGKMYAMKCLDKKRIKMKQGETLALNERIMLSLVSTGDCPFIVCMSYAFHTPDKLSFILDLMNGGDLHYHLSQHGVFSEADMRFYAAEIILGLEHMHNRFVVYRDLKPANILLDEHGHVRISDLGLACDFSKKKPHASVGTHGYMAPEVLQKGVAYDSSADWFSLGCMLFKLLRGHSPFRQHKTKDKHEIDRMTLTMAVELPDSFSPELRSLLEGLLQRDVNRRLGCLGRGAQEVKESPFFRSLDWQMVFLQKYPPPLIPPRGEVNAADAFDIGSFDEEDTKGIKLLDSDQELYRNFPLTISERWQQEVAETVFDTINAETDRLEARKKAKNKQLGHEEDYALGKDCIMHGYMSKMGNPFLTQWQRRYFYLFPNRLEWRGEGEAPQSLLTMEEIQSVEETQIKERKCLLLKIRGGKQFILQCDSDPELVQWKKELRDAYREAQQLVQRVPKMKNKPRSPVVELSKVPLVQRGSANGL

[9] = target: Beta-2 adrenergic receptor (Homo sapiens) (UniProt P07550); test: agonist-induced loss of surface beta2AR – cell-based, FAP fluorogen, flow cytometry, validation set, pilot screen (AID 504459;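 active = percent response above 42, roughly 3 SD of non-fluorescent test compounds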;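 note: agonist-driven loss of surface beta2AR via internalization measured by FAP dye flow cytometry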); settings: Am2.2-beta2AR cells, at 10 µM, stronger effect = higher value
Chain of Beta-2 adrenergic receptor (Homo sapiens) (P07550 whole entry, looked up): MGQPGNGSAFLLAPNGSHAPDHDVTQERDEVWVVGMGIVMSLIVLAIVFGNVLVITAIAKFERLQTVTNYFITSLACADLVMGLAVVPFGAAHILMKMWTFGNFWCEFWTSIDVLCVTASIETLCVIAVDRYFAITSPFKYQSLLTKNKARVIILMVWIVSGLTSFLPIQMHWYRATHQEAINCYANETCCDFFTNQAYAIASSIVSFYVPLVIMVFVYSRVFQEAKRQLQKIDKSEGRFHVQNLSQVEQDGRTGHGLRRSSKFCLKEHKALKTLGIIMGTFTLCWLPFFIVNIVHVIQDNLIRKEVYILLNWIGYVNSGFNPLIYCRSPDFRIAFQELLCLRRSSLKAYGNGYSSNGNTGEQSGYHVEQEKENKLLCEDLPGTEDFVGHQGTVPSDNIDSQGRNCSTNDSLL

[10] = target: AP-2 complex subunit beta (Homo sapiens) (UniProt P63010); test: beta-arrestin/AP2 interaction blockers – biochemical, validation set, GST-AP2 beads, flow cytometry, pilot screen (AID 504541;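 active = inhibition above 54%, about 3 SD of non-fluorescent compounds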;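 note: AP2 carries R879A mutation and is captured from E. coli lysate; bead-bound FITC arrestin peptide fluorescence measuring arrestin peptide binding to AP2; 0% = DMSO wells and 100% = excess unlabeled arrestin peptide control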); settings: FITC arrestin peptide, at 10 µM, stronger effect = higher value, AP2 beta2 appendage fragment, R879A mutant
Chain of AP-2 complex subunit beta (Homo sapiens) (P63010 whole entry, looked up, the tested form may be a part, one chain of several): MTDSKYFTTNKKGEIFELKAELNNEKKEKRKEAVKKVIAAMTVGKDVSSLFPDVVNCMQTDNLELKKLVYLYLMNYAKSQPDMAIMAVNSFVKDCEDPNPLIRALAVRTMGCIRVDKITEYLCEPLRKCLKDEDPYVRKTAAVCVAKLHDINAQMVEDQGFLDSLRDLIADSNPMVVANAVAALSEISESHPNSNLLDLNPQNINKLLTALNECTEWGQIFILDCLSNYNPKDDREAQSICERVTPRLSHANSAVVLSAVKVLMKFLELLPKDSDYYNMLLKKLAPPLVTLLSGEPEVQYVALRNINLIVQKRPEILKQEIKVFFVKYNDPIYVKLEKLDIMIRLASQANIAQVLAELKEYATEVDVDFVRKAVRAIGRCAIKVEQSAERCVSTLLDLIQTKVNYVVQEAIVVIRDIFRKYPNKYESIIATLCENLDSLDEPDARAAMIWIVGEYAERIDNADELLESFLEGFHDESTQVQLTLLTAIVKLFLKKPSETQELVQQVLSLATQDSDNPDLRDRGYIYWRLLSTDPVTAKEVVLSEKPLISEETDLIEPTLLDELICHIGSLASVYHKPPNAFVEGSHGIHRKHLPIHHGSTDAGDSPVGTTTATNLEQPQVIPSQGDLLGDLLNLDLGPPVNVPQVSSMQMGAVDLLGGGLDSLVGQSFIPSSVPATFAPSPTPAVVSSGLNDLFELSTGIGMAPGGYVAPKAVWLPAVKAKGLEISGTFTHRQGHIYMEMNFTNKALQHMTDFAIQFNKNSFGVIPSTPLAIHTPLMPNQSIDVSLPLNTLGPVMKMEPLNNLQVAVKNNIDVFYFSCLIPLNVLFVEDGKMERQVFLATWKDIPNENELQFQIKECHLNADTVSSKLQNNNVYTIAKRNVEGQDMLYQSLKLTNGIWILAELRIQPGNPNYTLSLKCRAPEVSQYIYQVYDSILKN

[11] = cytosolic pH regulators acting via V-ATPase – S. cerevisiae, pHLuorin, HTS validation (AID 504600); settings: V-ATPase proton transport, at 10 µM, stronger effect = higher value;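 note: plate controls were DMSO for no effect and reference compound for full effect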
[12] = test system: anti-desmoglein-3 scFv antibody binding to human DSG3; test: blockers of pathogenic pemphigus antibody–desmoglein-3 binding – biochemical, validation compound set, bead-based, flow cytometry, pilot screen (AID 588368;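 active = binding below the plate cutoff, the plate median minus 3 SD, with a reading above zero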;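 note: signal is the median channel fluorescence of bead-bound GFP antibody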); settings: Protein G beads, DSG3-Fc, scFv-GFP binding, at 10 µM, stronger effect = lower value
[13] = Nile Red efflux blockade in pump-expressing yeast – validation compound set, multiplex, phenotypic, pilot screen (AID 588506;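 active = efflux inhibition above 0.42, the validation set average plus 4 SD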;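 note: Nile Red retained in cells so higher fluorescence means more efflux inhibition; 0 = negative control wells and 1 = enniatin B 25 µM full block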); settings: S. cerevisiae pump-expressing triplex, Nile Red efflux flow cytometry; at 10 µM; stronger effect = higher value; the pumps come from Candida albicans
[14] = target: ATP-binding cassette sub-family B member 6 (Homo sapiens) (UniProt Q9NP58); test: blockers of ABCB6-driven porphyrin uptake – K562-ABCB6 cells, flow cytometry, validation set, pilot screen (AID 588550;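 active = inhibition above the screen-wide mean plus 3 SD, about 51%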;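 note: 0% = DMSO wells and 100% = benzethonium chloride 70 µM positive control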); settings: K562-ABCB6 porphyrin accumulation, 1 h, at 10 µM, stronger effect = higher value
Chain of ATP-binding cassette sub-family B member 6 (Homo sapiens) (Q9NP58 whole entry, looked up): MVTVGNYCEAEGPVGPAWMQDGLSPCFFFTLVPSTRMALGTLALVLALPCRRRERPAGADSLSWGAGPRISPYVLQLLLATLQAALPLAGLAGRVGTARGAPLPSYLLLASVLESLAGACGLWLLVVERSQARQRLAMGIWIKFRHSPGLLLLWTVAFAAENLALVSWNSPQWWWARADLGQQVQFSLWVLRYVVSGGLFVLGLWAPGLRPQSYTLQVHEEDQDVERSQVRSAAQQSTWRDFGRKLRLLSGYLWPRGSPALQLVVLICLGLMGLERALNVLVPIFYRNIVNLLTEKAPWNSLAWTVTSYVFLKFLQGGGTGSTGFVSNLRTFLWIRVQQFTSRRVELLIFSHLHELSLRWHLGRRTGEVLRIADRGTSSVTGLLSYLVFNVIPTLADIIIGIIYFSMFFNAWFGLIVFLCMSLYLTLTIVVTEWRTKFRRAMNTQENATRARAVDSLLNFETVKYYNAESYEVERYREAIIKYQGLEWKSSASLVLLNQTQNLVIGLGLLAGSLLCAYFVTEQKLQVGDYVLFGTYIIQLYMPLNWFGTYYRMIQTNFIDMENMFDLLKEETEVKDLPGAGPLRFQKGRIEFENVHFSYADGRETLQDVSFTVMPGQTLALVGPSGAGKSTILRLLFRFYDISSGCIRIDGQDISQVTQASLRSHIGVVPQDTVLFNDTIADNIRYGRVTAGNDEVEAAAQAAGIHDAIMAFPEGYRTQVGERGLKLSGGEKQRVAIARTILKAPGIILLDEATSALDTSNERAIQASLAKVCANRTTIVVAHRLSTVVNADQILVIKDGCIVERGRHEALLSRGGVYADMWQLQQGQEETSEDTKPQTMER

[15] = AML differentiation inducers, ER-HoxA9 marrow cells – cell-based, GFP/MAC1 double positive, flow cytometry, validation set, primary screen (AID 588685;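 active = differentiation response of at least 50%, scaled between solvent and reference control, from cells with both markers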;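 note: compound exposure lasts four days before antibody staining and flow analysis; 0% = DMSO wells and 100% = 5 µM fulvestrant positive control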); settings: stronger effect = higher value, normalized: vehicle 0, fulvestrant 100
[16] = yeast AGP1-GFP level changes, GLN3 branch – cell-based, multiplex flow cytometry, S. cerevisiae, primary screen (AID 1887;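 active = GFP signal above the screen-wide mean plus 3 SD, that is over about 124.5% of the solvent control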;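 note: AGP1-GFP fusion strain of S. cerevisiae within a five-strain barcoded multiplex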); settings: 3 h, at 10 µM, stronger effect = higher value
[17] = hit retest on RPL19A-GFP reporter strain – cell-based, S. cerevisiae, flow cytometry, cherry picks, mother/daughter gates, confirmation (AID 2270;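 active = GFP response below 50% of the DMSO control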); settings: 3 h, at 10 µM, stronger effect = lower value, 100 = same GFP as DMSO wells
[18] = yeast TOR pathway reporter LAP4-GFP change – cell-based, cherry picks, flow cytometry, mother/daughter gates, confirmation (AID 2271;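 active = GFP response above 150% of the DMSO control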;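 note: ratio of sample to DMSO plate mean so 100% equals DMSO level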); settings: S. cerevisiae LAP4-GFP strain, 3 h, at 10 µM, stronger effect = higher value, 100 means same as DMSO control
[19] = TOR pathway reporter MEP2-GFP, retest of hits – S. cerevisiae, flow cytometry GFP, cherry picks, confirmation (AID 2272;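 active = GFP response above 150% of the DMSO control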;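 note: ratio of well signal to plate DMSO mean so 100% equals DMSO level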); settings: S. cerevisiae MEP2-GFP strain, 3 h, at 10 µM, stronger effect = higher value
[20] = TOR pathway CIT2 reporter hit retest – S. cerevisiae, GFP fusion, cherry picks, mother/daughter gates, confirmation (AID 2274;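 active = GFP response above 150% of the DMSO level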); settings: S. cerevisiae CIT2-GFP strain, flow cytometry, 3 h, at 10 µM, stronger effect = higher value
[21] = measured here: daughter cell gate
[22] = measured here: mother cell gate

CCOc1ccc(C(=O)Nc2ccc(N3CCN(C(C)=O)CC3)cc2)cc1[N+](=O)[O-]
68.5%: double positive events [5]
inactive: percent of DMSO control GFP [1] 93% | GFP response vs DMSO [2] 106% | percent response of DMSO control [3] 115% | GFP response vs DMSO [4] 78.7% | vesicle binding response [5] 210% | inhibition [6] 3.55% | superoxide response (% of plate) [7] 100% | aptamer binding inhibition [8] 3% | response [9] -6.75% | inhibition [10] -0.46% | response [11] 0.55% | binding (% of control) [12] 99.4% | efflux inhibition (fraction of control) [13] 0.27 | inhibition [14] 11% | differentiation response [15] -1.64%

CCCNC(=O)NS(=O)(=O)c1ccc(Cl)cc1
48%: double positive events [5]
inactive: percent of DMSO control GFP [1] 98.2% | GFP response vs DMSO [2] 104% | percent response of DMSO control [3] 97.1% | GFP response vs DMSO [4] 101% | GFP response, % of DMSO [16] 103% | inhibition [6] 1.12% | superoxide response (% of plate) [7] 99.1% | aptamer binding inhibition [8] 2% | response [9] -4.85% | inhibition [10] 11.1% | response [11] -3.28% | binding (% of control) [12] 102% | efflux inhibition (fraction of control) [13] -0.02 | inhibition [14] 2% | differentiation response [15] 8.02%

Nc1cccc(C(=O)O)c1
inactive: percent of DMSO control GFP [1] 95.5% | GFP response vs DMSO [2] 116% | percent response of DMSO control [3] 122% | GFP response vs DMSO [4] 79.2% | vesicle binding response [5] 214% | inhibition [6] 10.3% | superoxide response (% of plate) [7] 102% | aptamer binding inhibition [8] 4% | response [9] -6.68% | inhibition [10] -0.66% | response [11] 3.11% | binding (% of control) [12] 102% | efflux inhibition (fraction of control) [13] 0.05 | inhibition [14] 6% | differentiation response [15] -0.82%
63.4%: double positive events [5]

CN(C)CCOc1ccc(Cl)cc1C(C)(C)C
40.5%: double positive events [5]
inactive: percent of DMSO control GFP [1] 103% | GFP response vs DMSO [2] 98.5% | percent response of DMSO control [3] 105% | GFP response vs DMSO [4] 122% | GFP response, % of DMSO [16] 109% | inhibition [6] 7.76% | superoxide response (% of plate) [7] 105% | aptamer binding inhibition [8] -1% | response [9] -20.4% | inhibition [10] -1.49% | response [11] -1.18% | binding (% of control) [12] 99.5% | efflux inhibition (fraction of control) [13] 0.05 | inhibition [14] 5% | differentiation response [15] -16.8%

Cc1cccc(N(C)C(=S)Oc2ccc3ccccc3c2)c1
inactive: percent of DMSO control GFP [1] 94.4% | GFP response vs DMSO [2] 114% | percent response of DMSO control [3] 95.2% | GFP response vs DMSO [4] 78.7% | GFP response, % of DMSO [16] 97.5% | inhibition [6] -8.09% | superoxide response (% of plate) [7] 87.4% | aptamer binding inhibition [8] 0% | response [9] 11.2% | inhibition [10] -3.34% | response [11] 4.82% | binding (% of control) [12] 106% | efflux inhibition (fraction of control) [13] -0.38 | inhibition [14] 8% | differentiation response [15] -1.64%
86.4%: double positive events [5]

Cc1ccccc1OCC(O)CN1CCN(C)CC1 (centres undefined)
62.9%: double positive events [5]
inactive: percent of DMSO control GFP [1] 97.9% | GFP response vs DMSO [2] 115% | percent response of DMSO control [3] 112% | GFP response vs DMSO [4] 75.9% | vesicle binding response [5] 193% | inhibition [6] 4.52% | superoxide response (% of plate) [7] 107% | aptamer binding inhibition [8] 3% | response [9] -6.23% | inhibition [10] 5.62% | response [11] -0.77% | binding (% of control) [12] 103% | efflux inhibition (fraction of control) [13] 0.27 | inhibition [14] 7% | differentiation response [15] -2.46%

O=C1OC(=O)C2C1[C@@H]1CC[C@H]2O1 (some centres undefined)
60.8%: double positive events [5]
inactive: percent of DMSO control GFP [1] 96.6% | GFP response vs DMSO [2] 103% | percent response of DMSO control [3] 118% | GFP response vs DMSO [4] 72.6% | vesicle binding response [5] 195% | inhibition [6] -8.09% | superoxide response (% of plate) [7] 94.4% | aptamer binding inhibition [8] 3% | response [9] -8.34% | inhibition [10] -1.78% | response [11] -0.92% | binding (% of control) [12] 107% | efflux inhibition (fraction of control) [13] -0.24 | inhibition [14] 7% | differentiation response [15] -0.82%

OC[C@@H](O)[C@@H](O[C@H]1O[C@H](CO)[C@@H](O)[C@H](O)[C@H]1O)[C@H](O)[C@@H](O)CO
active: efflux inhibition (fraction of control) [13] 0.8
65%: double positive events [5]
inactive: percent of DMSO control GFP [1] 102% | GFP response vs DMSO [2] 103% | percent response of DMSO control [3] 88.4% | GFP response vs DMSO [4] 92% | GFP response, % of DMSO [16] 95% | vesicle binding response [5] 208% | aptamer binding inhibition [8] 0% | response [9] -1.29% | inhibition [10] 13.8% | response [11] -1.56% | binding (% of control) [12] 102% | inhibition [14] -1% | differentiation response [15] 20.8%

C[C@]12CCC(=O)C=C1CC[C@@H]1[C@@H]2C(=O)C[C@@]2(C)[C@H]1CC[C@]2(O)C(=O)CO
94.6%: GFP response relative to DMSO ([18]; measured here: mother cell gate response)
100%: GFP response, % of DMSO [20, 21]
99.3%: GFP response relative to DMSO ([18]; measured here: daughter cell gate response)
99.1%: GFP response, % of DMSO [20, 22]
97.3%: GFP response vs DMSO [17, 21]
61.9%: double positive events [5]
98.1%: GFP response vs DMSO [17, 22]
inactive: percent of DMSO control GFP [1] 89.8% | GFP response vs DMSO [2] 125% | percent response of DMSO control [3] 108% | GFP response vs DMSO [4] 88% | GFP response vs DMSO [17] 97% | GFP response relative to DMSO [18] 96.5% | GFP response vs DMSO [19] 102% | GFP response, % of DMSO [20] 99.3% | vesicle binding response [5] 136% | inhibition [6] 14.2% | superoxide response (% of plate) [7] 94.9% | aptamer binding inhibition [8] 4% | response [9] -5.55% | inhibition [10] -9.52% | response [11] 1.03% | binding (% of control) [12] 101% | efflux inhibition (fraction of control) [13] 0.3 | inhibition [14] 14% | differentiation response [15] 14.7%

CCOC(=O)c1c(C)oc2cc(Br)c(OC(C)C(=O)OCC)cc12 (centres undefined)
inactive: percent of DMSO control GFP [1] 95% | GFP response vs DMSO [2] 119% | percent response of DMSO control [3] 102% | GFP response vs DMSO [4] 84.7% | vesicle binding response [5] 238% | inhibition [6] 2.58% | superoxide response (% of plate) [7] 93% | aptamer binding inhibition [8] 7% | response [9] 4% | inhibition [10] 1.62% | response [11] -3.94% | binding (% of control) [12] 101% | efflux inhibition (fraction of control) [13] -0.31 | inhibition [14] 12% | differentiation response [15] -1.64%
60.7%: double positive events [5]
